Laboratory results taken from article PMC5540273 (PLoS ONE, 2017).

How the values were obtained:
Conditions in all cases: concentration: 1 μM, replicates: in singlicate; n = 1
CDK8 = test system: CDK8
CDK9 = test system: CDK9
CDKL1 = test system: CDKL1
CDKL2 = test system: CDKL2
CDKL3 = test system: CDKL3
CDKL5 = test system: CDKL5
CHEK1 = test system: CHEK1
CHEK2 = test system: CHEK2
CIT = test system: CIT
CLK1 = test system: CLK1
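Further: KINOMEscan kinase panel screen.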

CC(C)(C)c1ccc(C(=O)Nc2cn3cc(-n4ccnc4)ccc3n2)cc1
%Inh (CDK8): 5% | %Inh (CDK9): 3% | %Inh (CDKL1): 29% | %Inh (CDKL2): 0% | %Inh (CDKL3): 18% | %Inh (CDKL5): 7% | %Inh (CHEK1): 0% | %Inh (CHEK2): 0% | %Inh (CIT): 44% | %Inh (CLK1): 92.4%

CCNC(=O)/C=C/c1n[nH]c2cc(Sc3ccccc3C(=O)NC)ccc12
%Inh (CDK8): 20% | %Inh (CDK9): 13% | %Inh (CDKL1): 17% | %Inh (CDKL2): 26% | %Inh (CDKL3): 17% | %Inh (CDKL5): 15% | %Inh (CHEK1): 0% | %Inh (CHEK2): 0% | %Inh (CIT): 0% | %Inh (CLK1): 17%

CN(c1ccc(NC(=O)Nc2cccc(Cl)c2)cc1)c1ccnc(N)n1.Cl [GW830707]
%Inh (CDK8): 85% | %Inh (CDK9): 0% | %Inh (CDKL1): 0% | %Inh (CDKL2): 39% | %Inh (CDKL3): 0% | %Inh (CDKL5): 0% | %Inh (CHEK1): 0% | %Inh (CHEK2): 7% | %Inh (CIT): 9% | %Inh (CLK1): 0%

Nc1ncc(-c2ccc3nccc(-c4ccncc4)c3c2)cc1S(=O)(=O)N1CCCCC1 [GSK1693850]
%Inh (CDK8): 45% | %Inh (CDK9): 5% | %Inh (CDKL1): 0% | %Inh (CDKL2): 27% | %Inh (CDKL3): 0% | %Inh (CDKL5): 0% | %Inh (CHEK1): 1% | %Inh (CHEK2): 23% | %Inh (CIT): 31% | %Inh (CLK1): 81%

COc1cccc(NC(=O)NCCNc2ccnc(Nc3ccc(F)cc3)n2)c1 [GSK1379879]
%Inh (CDK8): 27% | %Inh (CDK9): 0% | %Inh (CDKL1): 0% | %Inh (CDKL2): 15% | %Inh (CDKL3): 0% | %Inh (CDKL5): 0% | %Inh (CHEK1): 0% | %Inh (CHEK2): 0% | %Inh (CIT): 6% | %Inh (CLK1): 17%

CC(=O)Nc1cn2nc(Oc3cccc(NC(=O)c4cccc(C(F)(F)F)c4)c3)ccc2n1
%Inh (CDK8): 70% | %Inh (CDK9): 0% | %Inh (CDKL1): 48% | %Inh (CDKL2): 44% | %Inh (CDKL3): 6% | %Inh (CDKL5): 0% | %Inh (CHEK1): 0% | %Inh (CHEK2): 0% | %Inh (CIT): 99.8% | %Inh (CLK1): 5%

CN(C)CCNS(=O)(=O)c1ccc(-c2ccnc3[nH]ccc23)cc1 [GSK977620]
%Inh (CDK8): 0% | %Inh (CDK9): 0% | %Inh (CDKL1): 0% | %Inh (CDKL2): 8% | %Inh (CDKL3): 0% | %Inh (CDKL5): 0% | %Inh (CHEK1): 35% | %Inh (CHEK2): 27% | %Inh (CIT): 27% | %Inh (CLK1): 88%

Cc1ccc(NC(=O)c2ccnc(N3CCCCC3)c2)cc1-c1ccc(C(=O)NCC2CC2)cc1 [GW775610]
%Inh (CDK8): 39% | %Inh (CDK9): 1% | %Inh (CDKL1): 9% | %Inh (CDKL2): 33% | %Inh (CDKL3): 0% | %Inh (CDKL5): 75% | %Inh (CHEK1): 0% | %Inh (CHEK2): 39% | %Inh (CIT): 38% | %Inh (CLK1): 11%

Cc1cc(-c2ccnc(Nc3cccc(C#N)c3)n2)cc(C)c1O [GSK1440913]
%Inh (CDK8): 30% | %Inh (CDK9): 52% | %Inh (CDKL1): 1% | %Inh (CDKL2): 89% | %Inh (CDKL3): 99.1% | %Inh (CDKL5): 24% | %Inh (CHEK1): 0% | %Inh (CHEK2): 0% | %Inh (CIT): 94% | %Inh (CLK1): 99%

CCOc1nccc(-c2c(-c3ccc(F)cc3)ncn2C2CCNCC2)n1 [SB-249175]
%Inh (CDK8): 25% | %Inh (CDK9): 1% | %Inh (CDKL1): 1% | %Inh (CDKL2): 0% | %Inh (CDKL3): 17% | %Inh (CDKL5): 7% | %Inh (CHEK1): 0% | %Inh (CHEK2): 16% | %Inh (CIT): 10% | %Inh (CLK1): 0%

COc1ccc(C2=C(Nc3cccc(O)c3)C(=O)NC2=O)cc1 [SB-390766]
%Inh (CDK8): 0% | %Inh (CDK9): 0% | %Inh (CDKL1): 0% | %Inh (CDKL2): 7% | %Inh (CDKL3): 32% | %Inh (CDKL5): 3% | %Inh (CHEK1): 2% | %Inh (CHEK2): 0% | %Inh (CIT): 4% | %Inh (CLK1): 86%

CN(c1ccc(F)c(NC(=O)c2cccc(OC(C)(C)C#N)c2Cl)c1)c1ccc2nc(NC(=O)C3CC3)sc2n1
%Inh (CDK8): 2% | %Inh (CDK9): 0% | %Inh (CDKL1): 0% | %Inh (CDKL2): 27% | %Inh (CDKL3): 0% | %Inh (CDKL5): 0% | %Inh (CHEK1): 0% | %Inh (CHEK2): 13% | %Inh (CIT): 93.7% | %Inh (CLK1): 0%

COc1cccc(-c2nc(-c3ccccc3)[nH]c2-c2ccncc2)c1 [SB-610250]
%Inh (CDK8): 30% | %Inh (CDK9): 0% | %Inh (CDKL1): 20% | %Inh (CDKL2): 23% | %Inh (CDKL3): 0% | %Inh (CDKL5): 8% | %Inh (CHEK1): 0% | %Inh (CHEK2): 0% | %Inh (CIT): 47% | %Inh (CLK1): 29%

Cn1cc(-c2ccc3c(c2)CCN3C(=O)Cc2cc(F)cc(C(F)(F)F)c2)c2c(N)ncnc21 [GSK2635225]
%Inh (CDK8): 91.8% | %Inh (CDK9): 7% | %Inh (CDKL1): 11% | %Inh (CDKL2): 24% | %Inh (CDKL3): 0% | %Inh (CDKL5): 0% | %Inh (CHEK1): 8% | %Inh (CHEK2): 0% | %Inh (CIT): 28% | %Inh (CLK1): 11%

Cl.O=C(Nc1ccc(Oc2ccc3[nH]c(NC(=O)c4ccco4)nc3c2)cc1)Nc1cc(C(F)(F)F)ccc1F [GW683134]
%Inh (CDK8): 86% | %Inh (CDK9): 5% | %Inh (CDKL1): 8% | %Inh (CDKL2): 85% | %Inh (CDKL3): 0% | %Inh (CDKL5): 0% | %Inh (CHEK1): 21% | %Inh (CHEK2): 0% | %Inh (CIT): 96.7% | %Inh (CLK1): 63%

CC(C)c1nc(-c2cccc(NS(=O)(=O)c3c(F)cccc3F)c2)c(-c2ccnc(Nc3ccc(N4CCOCC4)nc3)n2)s1.Cl [GSK1723980]
%Inh (CDK8): 6% | %Inh (CDK9): 75% | %Inh (CDKL1): 74% | %Inh (CDKL2): 98.9% | %Inh (CDKL3): 24% | %Inh (CDKL5): 97.8% | %Inh (CHEK1): 0% | %Inh (CHEK2): 13% | %Inh (CIT): 97.5% | %Inh (CLK1): 0%
